Structures are written as SMILES. Inconclusive results are not listed. A call without a number means that no potency is given here. Values without a mark were called inactive. Active and inactive are the calls of the source. Calls follow the shape of the dose curve; as a rule, active = well fitted cell-killing curve with a large enough effect; inconclusive = small, poorly fitted or top-dose-only effect, or effect the other way; inactive = no such curve, though single readings can be large or run the other way.
Potency is read from the fitted curve at half-maximal effect.

The nature of the experiment: Viability qHTS for spleen associated tyrosine kinase inhibitor (SYKi) naive MV4-11 cells (AID 1963823). Also: nearly all actives have a fitted effect of over 40% in size. Particulars: MV4-11 AML viability, CellTiter-Glo luminescence, 72 h; series mostly up to 45 µM. In outline:
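qHTS, SYK inhibitor-naive MV4-11; 500 cells/well; 72 hr compound exposure, 37 C; CellTiter-Glo added, 10 min RT; luminescence read.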
For orientation: qHTS replaces the single test concentration by a dilution series.
For the molecule `C=C1CC[C@@]2(OC1)O[C@H]1CC3C4CC=C5C[C@@H](O[C@@H]6O[C@@H](C)[C@H](O)[C@@H](O)[C@H]6O)C[C@@H](O[C@@H]6O[C@H](C)[C@H](O)[C@H](O)[C@H]6O[C@@H]6O[C@@H](C)[C@H](O)[C@@H](O)[C@H]6O)[C@]5(C)C4CC[C@]3(C)[C@H]1[C@@H]2C` (stereo not given in full), the viability (% of control) is 70.4% [at 9.25 µM].
Regarding `COC(=O)C1=CO[C@@H](O[C@@H]2O[C@H](CO)[C@@H](O)[C@H](O)[C@H]2O)[C@H]2[C@@H]1[C@H](O)C[C@]2(C)O`, the Potency result is “inactive”.
As to `CC[C@H]1CN(c2nc(N)c(C(N)=O)nc2Cl)CCN1C1CCN(Cc2ccc(Cl)cc2)CC1`, the Potency entry is “inactive”.
`O=C(O)c1cc2cccc([N+](=O)[O-])c2[nH]1`: the Potency entry is “inactive”.
In the case of `CCOc1cccc2c1OC(c1ccc(F)cc1)C([N+](=O)[O-])=C2` (stereo not given), the Potency was 1.16 µM (active).
Turning to `C[n+]1ccc(-c2c3nc(c(-c4cc[n+](C)cc4)c4ccc([nH]4)c(-c4cc[n+](C)cc4)c4nc(c(-c5cc[n+](C)cc5)c5ccc2[nH]5)C=C4)C=C3)cc1`, the Potency result was “inactive”.
For the molecule `COc1cc2c(cc1O)[C@H](c1ccc(O[C@@H]3O[C@H](CO)[C@@H](O)[C@H](O)[C@H]3O)c(OC)c1)[C@@H](CO)[C@](O)(CO)C2`, the Potency entry was “inactive”.
Turning to `CC/C=C/CC1=C(CCCCCCCC(=O)O)CCC1=O`, the Potency result is “inactive”.
`Cc1ccc(OC[C@H](O)[C@H](C)NC(C)C)c2c1CCC2`: the Potency entry was “inactive”.
For the molecule `C=C1C[C@]23C[C@H]1CC[C@H]2[C@@]1(C)CCC[C@@]2(C)C(=O)O[C@@H]([C@@H]3O)[C@@H]12`, the Potency result is “inactive”.
On to `C[C@H]1[C@H](C)CC[C@]2(C(=O)O)CC[C@]3(C(=O)O)C(=CCC4[C@@]5(C)CC[C@H](O[C@@H]6O[C@@H](C)[C@H](O)[C@@H](O)[C@H]6O)C(C)(C)C5CC[C@]43C)[C@H]12` (stereo not given in full), for which the Potency entry was “inactive”.
As for `COc1cc2c(cc1O)C1(Cc3ccc4c(c3C1=O)OCO4)N(C)CC2` (stereo not given), the Potency result was “inactive”.
For `C=CC/C=C\C/C=C\CCCCCCCc1cccc(O)c1C(=O)O`, the Potency result is “inactive”.
On the same count and under the same terms, in the case of `CC1=C2C3OC(=O)C(C)C3(O)CCC2(C)CCC1` (stereo not given) it was “inactive”.
For the molecule `C=C[C@H]1C(O[C@@H]2O[C@H](CO)[C@@H](O)[C@H](O)[C@H]2O)OC=C2C(=O)N3CCc4c([nH]c5ccccc45)[C@H]3C[C@H]21` (stereo not given in full), the Potency entry was “inactive”.
Turning to `CC1=CC(=O)CC(C)(C)[C@@]1(O)/C=C/C(C)O[C@@H]1O[C@H](CO)[C@@H](O)[C@H](O)[C@H]1O` (stereo not given in full), the Potency result was “inactive”.
The same measure, in the same setting: in the case of `CC(C)C(NC(=O)c1ccc2ccccc2n1)C(=O)NC(CC(=O)O)C(=O)COc1c(F)cccc1F` (stereo not given) it was “inactive”; in that of `CC(NC(=O)[C@H](Cc1ccccc1)NC(=O)OCc1ccccc1)C(=O)CF` (stereo not given in full), “inactive”; in that of `CC12CCC3c4ccc(O)cc4CCC3C1CCC2OC1OC(C(=O)O)C(O)C(O)C1O` (stereo not given), “inactive”.
With `COc1cc([C@@H](O[C@@H]2O[C@H](CO)[C@@H](O)[C@H](O)[C@H]2O)[C@@H]2CO[C@H](c3ccc(O)c(OC)c3)[C@H]2CO)ccc1O`, the Potency entry was “inactive”.
With `C[C@@H]1C[C@H]2OC(=O)[C@@]3(C)CCC[C@](C)(C23)[C@@]1(O)CCC1=CC(=O)OC1O` (stereo not given in full), the Potency result was “inactive”.
Same read-out and setting: the result for `c1ccc2c(Nc3nnc(-c4ccncc4)s3)cccc2c1` reads “inactive”.
`C=C(C)C(=O)OC1CC2(C)OC(=CC2=O)C(=C)CC2OC(=O)C(COC)C12` (stereo not given): the Potency was 1.61 µM (active).
Turning to `COC(=O)[C@]1(C)CCC[C@@]2(C)[C@@H]3CC[C@@H]4C[C@@]3(CC[C@@H]21)C[C@H]4C(=O)O`, the Potency entry was “inactive”.
Consider `CC[C@@H]([C@H](C)O)n1ncn(-c2ccc(N3CCN(c4ccc(OC[C@@H]5CO[C@@](Cn6cncn6)(c6ccc(F)cc6F)C5)cc4)CC3)cc2)c1=O`, for which the Potency was 11.9 µM (active).
Take `C[C@@H]1[C@H]2[C@H](O[C@@H]3O[C@H](CO)[C@@H](O)[C@H](O)[C@H]3O)OC=C(C(=O)O)[C@H]2C[C@@H]1O`: the Potency entry is “inactive”.
As to `C/C=C(\C)C(=O)O[C@@H](C)[C@H]1CC[C@]2(O)C3CCC4C[C@@H](OC5CC(OC)C(OC6CC(OC)C(OC7CC(OC)C(OC8OC(C)C(OC9OC(CO)C(O)C(O)C9O)C(OC)C8O)C(C)O7)C(C)O6)C(C)O5)CC[C@]4(C)C3[C@H](O)[C@@H](O)[C@]12C` (stereo not given in full), the viability (% of control) was 34.7% [at 9.25 µM].
On to `COc1ccc(CN2CCN(CCCSc3cc(C(C)(C)C)c(O)c(C(C)(C)C)c3)CC2)c(OC)c1OC`, for which the Potency was 3.48 µM (active).
For `O=C1c2ccccc2C(=O)c2c1ccc(O)c2O`, the Potency was 9.44 µM (active).
As for `COCCN1CCC(C(=O)NO)(S(=O)(=O)c2ccc(Oc3ccc(OC(F)(F)F)cc3)cc2)CC1`, the Potency is 20.6 µM (active).
Regarding `CNC(=O)c1ccc2c(c1)CCO[C@H]2CCN1CCN(c2ccc(C(N)=O)cc2)CC1`, the Potency result was “inactive”.
`CN(C/C=C/C#CC(C)(C)C)Cc1cccc2ccccc12`: the Potency entry is “inactive”.
On to `O=C(O)C(Cc1ccccc1)NC(=O)C1CCCN1` (stereo not given), for which the Potency result was “inactive”.
As for `CS(=O)(=O)c1ccc([C@@H](CC2CCCC2)C(=O)Nc2cnccn2)cc1Cl`, the Potency was 31.6 µM (active).
With `COc1cc(C[C@@]2(O)CO[C@@H](c3ccc(O[C@@H]4O[C@H](CO)[C@@H](O)[C@H](O)[C@H]4O)c(OC)c3)[C@H]2CO)ccc1O`, the Potency result was “inactive”.
Still for that read-out and setting: the result for `CC1CC(=O)[C@]2(O)C(C(=O)OCCc3ccc(O)cc3)=CO[C@@H](O[C@@H]3O[C@H](CO)[C@@H](O)[C@H](O)[C@H]3O)[C@H]12` (stereo not given in full) reads “inactive”.
Still for that read-out and setting: the result for `C=C1CCC2C(C)(C)CC(O)CC2(C)C1CCC(C)CC(=O)O` (stereo not given) reads “inactive”; that for `COc1ccc(/C=C/C(=O)O[C@@H]2[C@@H](OC(C)=O)[C@@H](OC(C)=O)[C@H](O[C@H]3[C@@H]4C=CO[C@@H](O[C@@H]5O[C@H](CO)[C@@H](O)[C@H](O)[C@H]5O)[C@@H]4[C@@]4(CO)O[C@@H]34)O[C@H]2C)cc1O`, “inactive”.
For `Cc1cc(C(=O)N2Cc3cnn(C)c3Nc3ccccc32)ccc1CNC(=O)N1CCC[C@H]1C(=S)N1CCCN(C)CC1`, the Potency entry was “inactive”.
Consider `CNc1cccc(CCOc2ccc3c(c2)CN(CC(F)(F)F)C(=O)[C@H](CC(=O)O)C3)n1`, for which the Potency entry is “inactive”.

The values above are taken from PubChem BioAssay (NCATS).
